Laboratory results reported in PubChem BioAssay (NCATS).
Results filed as inconclusive are left out. Unmarked numbers belong to inactive results. The source made the active and inactive calls. The call rests on the fitted dose curve; in most records, active means well fitted cell-killing curve with a large enough effect; inconclusive means small, poorly fitted or top-dose-only effect, or effect the other way; inactive means flat fitted curve, though single readings scatter.

test system: Es-2; assay: Primary qHTS to identify gynecologic anti-cancer compounds using libraries of approved drugs and bioactive compounds (AID 1345084); details: Gynecologic cancer cell panel viability, ATPlite luminescence, 48 h; series mostly up to 57.5 µM; activity change, negative = cytotoxicity: at the top concentration; further: nearly all actives have a fitted effect of over 55% in size
How it was run: (§1)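 Measured: luminescence after ATPlite addition (15 min, RT). Exposure: 48 h, 37 C, 5% CO2.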
On the % scale 0 is the no-effect control and ±100 the full control effect; potency means the concentration at half of the fitted maximal effect.

SMILES | activity change, negative = cytotoxicity | Potency
O=C(O)[C@H](Cc1ccc(Nc2nccc3ccncc23)cc1)NC1=C(Br)C(=O)C12CCCCC2 | 0% | –
CC(C)C(C(=O)N(C)C(C)C(N)=O)N(C)C(=O)C1CCCN1C(=O)/C=C/C=C/C(O)C(C)O (stereo not given) | 4.7% [at 25.3 µM] | –
Nc1nc2c(c(=O)[nH]1)C[C@@H](CCc1ccc(C(=O)N[C@@H](CCC(=O)O)C(=O)O)cc1)CN2 | – | 282 nM (active)
CC1(O)CCCC2(C)C1CCC13CC(CO)C(CCC12)C3 (stereo not given) | 11.1% | –
CC(=O)/C=C/[C@H]1[C@](C)(O)[C@@H](O)[C@H](OC(C)=O)C2C(C)(C)CCC[C@@]21C (stereo not given in full) | -3.62% [at 38.5 µM] | –
C=C(C(=O)OC)C1C(O)CC2(C)C(=O)CCC(O)(CO)C2C1O (stereo not given) | -8.91% [at 38.5 µM] | –

test system: HeLa; assay: as above; details: Gynecologic cancer cell panel viability, ATPlite luminescence, 48 h; series mostly up to 57.5 µM; activity change, negative = cytotoxicity: at the top concentration
How it was run: as §1

SMILES | activity change, negative = cytotoxicity
COC(=O)CC(C)(O)CC(=O)OCc1ccc(O[C@@H]2O[C@H](CO)[C@@H](O)[C@H](O)[C@H]2O)cc1 (stereo not given in full) | 9.04% [at 25.3 µM]
CC[C@@H](O)C[C@@H]1C(C)=C[C@@H]2CCCC[C@@H]2[C@@]1(C)C(=O)O | 3.51%
C=C1CCC2C(C)(C(=O)O)CCCC2(C)C1CC/C(=C\CO)CO (stereo not given) | 0.558% [at 38.5 µM]
Cc1oc2ccccc2c1CNC(=O)NCc1cccs1 | 0.66%
CCC(C)C(=O)OC1CC(C)C=C2C=CC(C)C(CCC(O)CC(O)CC(=O)O)C21 (stereo not given) | 0.983% [at 25.3 µM]
C[C@]12C=C[C@@]3(CCC4[C@](C)(CO)CCC[C@@]4(C)C3CC1)C2 (stereo not given in full) | -1.36%
CC(C)CC1NC(=O)C(C)NC(=O)C(CC(C)C)OC(=O)CCCNC1=O (stereo not given) | -2.22% [at 38.5 µM]
COC1/C=C/C(C)(O)C(SCC(N)C(=O)O)CC(=O)OC(C)C(C)CC/C=C/1C (stereo not given) | -11.5% [at 25.3 µM]
CC/C=C\CC1C(=O)C=CC1(CCCCCCCC(=O)O)OC(C)=O (stereo not given) | 5.36% [at 38.5 µM]
